# Source: PubChem BioAssay
# Shown are actives, neighbours in structure and some others; about 9.9% of the full set was active somewhere.
# Tau FP inhib: tau fibrillization inhibition (FP) | P10636 | K18 P301L tau heparin fibrillization, Alexa594 FP, 6 h | actives 0.39% (n = 280,000) | Potency, µM (titrated, usually from 57.7 µM), inactives show top-dose activity, negative = inhibition, hits mostly inhibitors; active = well fitted curve in the direction sought with a large enough effect; inconclusive = small, poorly fitted or top-dose-only effect, or another doubt; inactive = no such curve, though single readings can be large; an effect the other way counts as inactive or inconclusive; note: nearly all actives have a fitted effect of over 55% in size
# Target sequence (P10636 561-689 P618L limits assumed): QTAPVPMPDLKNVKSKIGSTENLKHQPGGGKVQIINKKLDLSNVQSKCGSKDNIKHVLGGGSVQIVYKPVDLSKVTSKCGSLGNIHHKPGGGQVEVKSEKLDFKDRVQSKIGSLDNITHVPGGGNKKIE
#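 Steps: dispense K18 P301L tau (15 uM plus 0.24 uM Alexa 594 tracer, final) in pH 7 sodium acetate; add compound; add heparin (20 uM final); incubate 6 hr, 37 C; add ThT (30 uM final); after 1 hr ambient, read FP.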
# HPGD inh: blocks human HPGD enzyme activity | purified HPGD, NADH fluorescence kinetic, PGE2 substrate | Potency, µM, for inactives: at the highest dose activity change, negative = inhibition, most hits filed as inhibitors | P15428 | AID 894 | actives 4.3% (n = 150,000)
#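 NADH formation kinetics: reaction with 30 uM PGE2 and 1 mM NAD+ (final), 20 nM enzyme, Tris-HCl pH 8 with Tween 20, after 15 min compound preincubation at room temperature. Fluorescence change, last versus first of five reads.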
# Tau ThT inhib: blocks human tau fibril formation measured by thioflavin T | recombinant tau K18 P301L, heparin-induced fibrillization, ThT fluorescence | Potency, µM (highest dose often 57.4 µM), for the others: at the highest dose activity, negative = inhibition, hits mostly inhibitors | actives 2.1% (n = 270,000) | AID 1460; active = well fitted curve in the direction sought with a large enough effect; inconclusive = small, poorly fitted or top-dose-only effect, or another doubt; inactive = no such curve, though single readings can be large; an effect the other way counts as inactive or inconclusive; note: nearly all actives have a fitted effect of over 55% in size
#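 Tau K18 P301L fragment (15 uM unlabeled plus 0.24 uM Alexa 594-labeled) in 100 mM sodium acetate pH 7 with compound, fibrillization induced by 20 uM heparin for 6 hr at 37 C. Thioflavin T (30 uM) added, fluorescence read after 1 hr (ex 450, em 510 nm).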
# KDM4E inh: JMJD2E (human) inhibition; actives 1.6% (n = 230,000); Potency, µM (top dose mostly 57.1 µM), without a hit: at the highest dose activity change, negative = inhibition, actives largely listed as inhibitors; B2RXH2; JMJD2E catalytic domain, FDH-coupled NADH fluorescence (FDH is formaldehyde dehydrogenase);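 note: 0% = wells with enzyme and -100% = buffer wells without enzyme; nearly all actives have a fitted effect of over 50% in size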
# Tau fluor cs: counter-screen for tau fibril formation inhibitors. tau K18 P301L Alexa594 fluorescence, heparin fibrillization. Potency, µM (highest dose often 57.7 µM), for the others: at the top dose activity change, negative = decrease. actives 0.93% (n = 280,000). AID 1463; active = well fitted curve in the direction sought with a large enough effect; inconclusive = small, poorly fitted or top-dose-only effect, or another doubt; inactive = no such curve, though single readings can be large; an effect the other way counts as inactive or inconclusive; note: nearly all actives have a fitted effect of over 55% in size
#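 Human tau K18 P301L (15 uM unlabeled, 0.24 uM Alexa 594-labeled) in 100 mM sodium acetate pH 7 with 20 uM heparin, 6 hr at 37 C. ThT 30 uM added, 1 hr ambient; Alexa 594 FP and total fluorescence read at 555/632 nm.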
# ALDH1A1 block: ALDH1A1 (human) enzyme inhibition | AID 1030 | actives 7.3% (n = 220,000) | Potency, µM (titrated, usually from 75.3 µM), for inactives: at the highest dose activity, negative = inhibition, most hits filed as inhibitors | Purified ALDH1A1, NADH fluorescence, propionaldehyde substrate | P00352;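 note: plate controls were no enzyme wells and a reference inhibitor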
# Target sequence (P00352 whole entry, looked up): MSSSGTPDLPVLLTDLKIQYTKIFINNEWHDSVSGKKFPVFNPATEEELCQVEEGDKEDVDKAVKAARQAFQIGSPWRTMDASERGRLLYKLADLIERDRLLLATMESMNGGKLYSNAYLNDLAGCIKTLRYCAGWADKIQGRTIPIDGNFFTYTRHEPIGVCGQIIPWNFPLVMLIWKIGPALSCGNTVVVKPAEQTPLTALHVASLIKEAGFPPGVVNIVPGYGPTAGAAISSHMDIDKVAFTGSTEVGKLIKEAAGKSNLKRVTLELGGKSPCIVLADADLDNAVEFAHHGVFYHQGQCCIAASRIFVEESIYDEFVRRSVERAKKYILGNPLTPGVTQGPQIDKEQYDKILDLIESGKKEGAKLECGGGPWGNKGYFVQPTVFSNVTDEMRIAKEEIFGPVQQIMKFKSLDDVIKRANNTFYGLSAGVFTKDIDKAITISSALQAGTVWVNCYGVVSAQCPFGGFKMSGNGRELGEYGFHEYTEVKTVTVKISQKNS
# Active calls of the source: *; ? = inconclusive; nt = no result given; [ ] = another dose, or the depositor's remark. Unless noted, calls come from the whole dose curve; as a rule, active = well fitted inhibition curve with a large enough effect (not every such curve was filed as active); inconclusive = small, poorly fitted or top-dose-only effect, or another doubt; inactive = no such curve, though single readings can be large or run the other way. Unless noted, % is set by controls: 0 for no effect and ±100 for the full control effect; potency is the fitted concentration of half-maximal effect.
SMILES,Tau FP inhib,HPGD inh,Tau ThT inhib,KDM4E inh,Tau fluor cs,ALDH1A1 block
CSc1nc(N)nc(SCC(=O)Nc2ccc(Cl)cc2)c1C#N,-1%,?,9%,?,0%,?
CC1(C)CC(=O)C(=CN2CCN(C(=O)c3ccco3)CC2)C(=O)C1,?,-9%,?,5%,-19%,22µM*
O=C(Nc1ccc(F)cc1)C(c1ccccc1)N1CCN(S(=O)(=O)c2c(F)cccc2F)CC1 (stereo not given),-16%,-8%,8%,3%,-18%,7.9µM*
N#CC(=C(\N)Sc1ccccc1N)/C(C#N)=C(/N)Sc1ccccc1N,nt,8.9µM*,?,-6%,?,nt
CN1CCN(CC2(O)CCN(S(=O)(=O)c3ccc(Cl)cc3)CC2)CC1,-4%,nt,-2%,14%,5%,11%
CC1Cc2ccccc2N1C(=O)CSc1nnc(-c2cccc(Cl)c2)o1 (stereo not given),6%,nt,-10%,nt,-17%,nt
CCOC(=O)c1c(/N=C/N(C)C)sc(C=O)c1-c1ccccc1,0%,nt,3%,?,-1%,?
Cc1ccc(S(=O)(=O)CCCS(=O)(=O)c2ccc(C)cc2)cc1,1%,6%,-4%,7%,-3%,?
Cc1ccc2nc(Cl)c3nnnn3c2c1,-5%,nt,?,?,1%,28µM*
CCC(Sc1nc2n[nH]c(C)c2c(=N)n1-c1ccc(Br)cc1)C(=O)N(CC)CC (stereo not given),-12%,nt,-1%,nt,-21%,nt
Cc1snc(SCC(=O)c2ccc(Cl)cc2)c1C#N,?,?,?,?,?,20µM*
CN(NC(=O)/C=C/C(=O)O)c1ncc(C(F)(F)F)cc1Cl,-3%,nt,-7%,-4%,-2%,2.8µM*
Cc1nn(C)c2c1c(C(F)(F)F)cc(=O)n2C(C)C(=O)NCCc1ccc(Cl)cc1 (stereo not given),-5%,nt,-9%,nt,-15%,nt
COc1cccc(N2CCN(C(=O)c3ccc4c(Cl)c5c(nc4c3)CCCC5)CC2)c1,-3%,nt,?,nt,-22%,nt
Nc1c2ccccc2nc2ccccc12,-6%,?,?,?,-10%,?
N#CC1(C#N)[C@@H](C(=O)C23CC4CC(CC(C4)C2)C3)C12CCOCC2,1%,-5%,5%,13%,2%,2%
O=C(NC1CC1)C1CCN(C2CCN(C(=O)CC3=CCCCC3)CC2)CC1,-6%,nt,-4%,-11%,-7%,4%
COc1ccc(-n2nc(C(=O)NCC(=O)NCC3COc4ccccc4O3)c3ccccc3c2=O)cc1 (stereo not given),3%,nt,10%,?,-10%,-2%
Cc1cc(C)c2c(-n3cccc3)c(C(=O)NCc3cccc(F)c3)sc2n1,-6%,nt,7%,nt,10%,nt
CC(=O)c1ccc(NC(=O)c2nc(-c3ccc(Cl)cc3)n3c2CCCCC3)cc1,-1%,nt,1%,nt,-16%,nt
Cc1cc(C(F)F)n2nc(C(=O)Nc3sc4c(c3C#N)CCC(C)C4)nc2n1 (stereo not given),0%,-18%,?,2%,-8%,?
COc1ccc(Cl)cc1NC(=O)CN(C(=O)c1ccco1)C1CCCCC1,0%,-16%,6%,5%,0%,0.04µM*
N#CC1=C(N)C(C#N)(C#N)[C@H](c2cccnc2)[C@H]2CN(C(=O)OCc3ccccc3)CC=C12,?,-16%,16µM*,?,-16%,?
CCCCN1C(=O)/C(=C/C=C2\Oc3ccccc3N2CC)SC1=S,-14%,nt,?,-1%,-14%,?
O=C(c1ccc(CNS(=O)(=O)c2cccc(C(F)(F)F)c2)cc1)N1CCOCC1,2%,14µM*,12%,7%,3%,?
SMILES,Tau FP inhib,HPGD inh,Tau ThT inhib,KDM4E inh,Tau fluor cs,ALDH1A1 block
Cn1ccnc1SCC(=O)c1cc2ccccc2o1,-5%,-20%,?,-9%,-24%,20µM*
CCCOc1ccc(C(=O)Nc2cc3c(cc2N2CCOCC2)n(C)c(=O)n3C)cc1,5%,nt,-10%,nt,3%,nt
O=C(NCCC1=CCCCC1)C1CCN(S(=O)(=O)c2ccc(Br)s2)CC1,9%,-9%,-10%,5%,-13%,19µM*
Cc1ccc(CC2C(=O)N(c3nc(C)cc(C)n3)C(=O)C2C)cc1 (stereo not given),1%,nt,10%,4%,8%,9%
C#CCNC(=O)C1=C[C@@H](c2coc3ccccc3c2=O)C[C@@H](OCCCCO)O1,-1%,nt,-4%,-5%,-8%,10µM*
CCCCn1c(SCC(=O)c2ccc(OCC)cc2)nc2cc(S(N)(=O)=O)ccc21,-13%,-9%,-15%,2%,-16%,35µM*
O=C(CO)N/N=C/c1cccc(Cl)c1Cl,-1%,-16%,0%,8%,4%,-14%
c1ccc(N/N=C(\Cc2nc3ccccc3[nH]2)c2ccccc2)cc1,1%,?,?,?,16µM*[quencher],28µM*
O=C(Cc1c(F)cccc1Cl)Nc1ccc(S(=O)(=O)NCC2CCCO2)cc1 (stereo not given),0%,nt,0%,6%,-1%,-9%
COc1ccc(C(=O)Oc2cc3c4c(c2)C(C)=CC(C)(C)N4C(=O)C3=O)cc1OC,-2%,32µM*,3%,-10%,2%,?
COC(=O)CCCC(=O)O,nt,-6%,nt,nt,nt,3%[13.5 µM]
Cc1scc(C(=O)Nc2ccon2)c1-c1ccccc1,2%,-4%,-14%,-2%,-10%,28µM*
O=c1c(N2CCc3ccccc3C2)csc2ccccc12,0%,nt,14µM*,nt,-21%,nt
COc1ccc(C(=O)CSc2nn3c(=O)c(C(C)(C)C)nnc3s2)cc1,1%,-16%,?,-7%,-19%,0.4µM*
CSc1nc(C)cc(OCC(=O)N/N=C/c2ccccc2O)n1,-18%,-19%,-4%,25µM*,-13%,-13%
